These results are taken from PubChem BioAssay AID602295 (Broad Institute, 2012).

Activity calls are given as the source filed them.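 Rule for the calls: active = every separate test run called active, meaning the signal drops and a potency is fitted within twice the top valid dose; inconclusive = runs disagree, poor fit, or flat partial inhibition; inactive = all runs inactive, flat, opposite direction or too weak.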

The target of this test is Mitogen-activated protein kinase 3 (Homo sapiens) (UniProt P27361). The test can be described thus: ERK1 kinase inhibitors, dose response, selectivity assay for Dyrk1A inhibitor NFAT project, biochemical, ADP-Glo luminescence, cherry pick, set 2 (AID 602295). Particulars: 120 min; series mostly up to 10 µM.
Mitogen-activated protein kinase 3 (Homo sapiens), sequence (P27361 whole entry, looked up): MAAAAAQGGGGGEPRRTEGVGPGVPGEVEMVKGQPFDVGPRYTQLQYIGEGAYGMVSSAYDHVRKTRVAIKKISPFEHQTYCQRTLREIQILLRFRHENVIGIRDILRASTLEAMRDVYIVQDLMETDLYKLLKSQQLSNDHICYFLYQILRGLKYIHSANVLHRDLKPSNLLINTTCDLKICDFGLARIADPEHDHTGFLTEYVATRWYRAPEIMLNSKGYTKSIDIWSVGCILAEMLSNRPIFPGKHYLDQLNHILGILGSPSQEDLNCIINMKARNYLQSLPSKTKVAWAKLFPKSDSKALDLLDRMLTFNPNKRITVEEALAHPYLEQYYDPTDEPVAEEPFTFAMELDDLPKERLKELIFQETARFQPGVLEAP
As for `Clc1cc(Cl)cc(CNc2ncncc2-c2ccc3c(c2)OCO3)c1`, the compound was called inactive. The same measure for `COc1cccc(Nc2nc(-c3ccc(O)cc3)cs2)c1`: “inactive”. The same measure for `Clc1ccc(CNc2ncncc2-c2ccc3c(c2)OCO3)cc1`: “inactive”; for `COc1ccc(C(=O)c2sc(Nc3ccccc3F)nc2N)cc1`: “inactive”. In the case of `CCOC(=O)c1ccc(-c2ccc3ncnc(N(C)Cc4sccc4C)c3c2)o1` it was “inactive”. As to `CCN(Cc1cccs1)c1ncnc2ccc(-c3ccc4c(c3)OCO4)cc12`, the compound was called inactive. For `COc1cccc(Nc2ncnc3ccccc23)c1`, the result was inactive.

As for `CCOC(=O)c1ccc2ncc(C(=O)OCC)c(Nc3ccc(N4CCOCC4)cc3)c2c1`, the outcome was inactive. `COc1cccc(-c2sc3ccccc3c2-c2ccc(OCCN3CCCC3)cc2)c1`: the result was inactive. Consider `Clc1ccc(CNc2nccc(-c3ccc4c(c3)OCCO4)n2)cc1Cl`, for which the compound was called inactive. `CSCC(=O)Nc1nc(-c2ccc3c(c2)OCCO3)cs1`: the outcome was inactive. In the case of `Cc1ccsc1CNc1ncnc2ccc(-c3ccc4c(c3)OCO4)cc12` it was “inactive”; in that of `O=C(Nc1nc2ccc(Cl)cc2s1)C1CCCO1` (configuration not stated), “inactive”. Regarding `Fc1c(-c2ccc3ncnc(NCc4cccs4)c3c2)ccc2c1OCO2`, the call was inactive.

Consider `COc1cccc(NC(=O)Nc2ccc3c(c2)N(C)C(=O)CS3)c1`, for which the compound was classed as inactive.

`O=C(Nc1nc(-c2ccc3c(c2)OCCO3)cs1)c1ccco1`: the call was inactive. Consider `CCN1CCN(Cc2ccc(NC(=O)c3ccc(C)c(NC(=O)N4CCNC4=O)c3)cc2C(F)(F)F)CC1`, for which the compound was called inactive. In the case of `O=C(COc1ccccc1)Nc1cccc(-c2cn3cccnc3n2)c1` it was “inactive”. As to `Cc1nc(CNc2ncnc3ccc(-c4ccc5c(c4)OCO5)cc23)cs1`, the call was inactive. The same measure for `CC(Nc1nc(-c2cccnc2)nc2ccccc12)c1ccc(F)cc1` (configuration not stated): “inactive”. Regarding `Cc1noc(CN(C)c2ncnc3ccc(-c4ccc5c(c4)OCO5)cc23)n1`, the compound was classed as inactive. The same measure for `FC(F)(F)c1cccc(Nc2nccc(-c3ccc4c(c3)OCO4)n2)c1`: “inactive”. In the case of `Clc1ccc(CNc2ccnc(-c3ccc4[nH]ncc4c3)n2)cc1Cl` it was “inactive”; in that of `N#Cc1c(C(F)(F)F)cc(-c2cccc(Cl)c2)[nH]c1=O`, “inactive”; in that of `O=C(Nc1nc2c(s1)CCCC2)c1ccc(N2C(=O)CCC2=O)cc1`, “inactive”.

As to `Cc1ccsc1CN(C)c1ncnc2ccc(-c3ccc(CO)o3)cc12`, the result was inactive.

For `Cc1ccsc1CN(C)c1ncnc2ccc(-c3ccoc3)cc12`, the result was inactive.

Consider `NC(=O)c1c(NC(=O)c2ccc(N3C(=O)CCC3=O)cc2)sc2c1CCCC2`, for which the compound was classed as inactive.

Take `c1csc(CCNc2ncnc3ccc(-c4ccc5c(c4)OCO5)cc23)c1`: the result was inactive. Consider `Cc1nc(NC(=O)c2ccccc2)sc1-c1csc(N)n1`, for which the outcome was inactive. On to `CN(C)c1ccc(-c2nccc(NCc3cccs3)n2)cc1`, for which the compound was called inactive. The same measure for `c1cncc(CNc2cc(-c3ccc4c(c3)OCO4)ncn2)c1`: “inactive”.
